High-throughput results: PubChem, ICCB-Longwood Screening Facility, Harvard Medical School
AID504770 = E. coli YBA685 growth inhibition, screen for V. cholerae RctB inhibitors. 0.27% of 130,000 active. z-score (concentration not given with the values). E. coli YBA685 rctB-dependent plasmid, OD600 growth, 3 h; stronger effect = lower value. AID 504770; in the data active means z-score below about -2, passing the limit was not always enough
Polio RdRp inh = inhibitors of poliovirus RNA polymerase binding and polymerization; % elongation, % (compound at 16.7 µg/mL); poliovirus polymerase elongation, fluorescence polarization; stronger effect = lower value; P03300; 0.66% of 150,000 active; in the data active means % elongation below about 90%
Target sequence (P03300 1749-2209 limits assumed): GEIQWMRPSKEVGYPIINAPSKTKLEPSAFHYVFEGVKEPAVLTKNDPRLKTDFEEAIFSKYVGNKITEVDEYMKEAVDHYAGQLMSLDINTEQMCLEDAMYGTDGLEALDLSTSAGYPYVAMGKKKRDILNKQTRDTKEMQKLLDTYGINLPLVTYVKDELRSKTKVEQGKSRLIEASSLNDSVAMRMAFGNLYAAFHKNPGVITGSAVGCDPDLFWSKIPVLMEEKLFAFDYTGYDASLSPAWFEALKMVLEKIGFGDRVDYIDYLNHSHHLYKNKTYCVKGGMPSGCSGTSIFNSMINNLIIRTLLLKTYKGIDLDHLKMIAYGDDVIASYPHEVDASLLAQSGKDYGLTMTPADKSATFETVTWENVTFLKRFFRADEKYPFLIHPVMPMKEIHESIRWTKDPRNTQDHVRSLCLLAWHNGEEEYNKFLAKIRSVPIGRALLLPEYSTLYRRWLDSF
MbtI inh = blocks the Mycobacterium tuberculosis siderophore enzyme MbtI; P9WFX0; purified MbtI enzyme, fluorescence intensity read-out; inhibition, % (test concentration not listed); 0.89% of 100,000 active; AID 493033; in the data active means inhibition mostly above about 56%, no sharp cut-off; inactive means mostly below about 77%
MenB inh = blocks the Mycobacterium tuberculosis MenB enzyme; P9WNP5; MenB enzyme assay, absorbance read-out; inhibition, % (no concentration beside the values); 0.43% of 100,000 active; AID 540299; in the data active means inhibition above about 21%, passing the limit was not always enough
* = called active by the depositor; i = inactive; nt = no result given. Only some compounds are listed: those with a hit (about 1.4% of all), similar ones and a draw of the others.

SMILES	AID504770	Polio RdRp inh	MbtI inh	MenB inh
COc1ccc2c(c1)Cc1sc(NC(=O)c3cccc(F)c3)nc1-2	nt	90	nt	nt
Cc1noc(C)c1CSc1ccccc1C(=O)OC(C)C(=O)N1CCOCC1 (configuration not stated)	0.45	102	8	-14
CCNC(=O)CCOc1cccc(C)c1	-0.05	52*	0	2
Cc1cc2n(n1)CCCN2CC(=O)N1CCc2ccccc21	1.2	102	-15	-13
CC(=O)NC1=CC(=O)c2nonc2C1=O	-9.2*	nt	47	nt
Cc1ccc(C2=N/C(=C\c3c(C)nn(-c4ccccc4)c3N3CCCC3)C(=O)O2)s1	-1.8	28*	-1	-11
CC(C)CNS(=O)(=O)c1ccc2nc(NC(=O)c3ccccn3)sc2c1	1.8	107	68*	-89
CC1=CC(=O)C(CCCC2=CC(=O)C=CC2=O)=CC1=O	0.45	102	100*	0
CCCCCCCc1c(C#N)c(N)[nH]c(=S)c1C#N	0.35	69*	97*	-52
COc1ccc(NC(=O)CCc2c(C)nc3cc(-c4ccc(Cl)cc4)nn3c2C)c(OC)c1	0.65	101	12	-5
CCC(C)NC(=O)c1nc2c(nnn2Cc2ccccc2Cl)c(=O)[nH]1 (configuration not stated)	-0.2	104	-1	-12
CNC(=O)C1C2C=CC3(O2)C1C(=O)N(C1CC1)C3C(=O)NCc1ccc(OC)cc1 (configuration not stated)	-0.45	102	-4	48*
Fc1ccc(N=C(CN2CCCCC2)N2CCCCC2)cc1	-0.35	105	-27	-18
COc1ccc2c(c1)Cc1sc(NC(=O)c3cccc(C)c3)nc1-2	nt	56*	nt	nt
CCCCNC(=O)CCC(=O)NNc1nc2ccccc2c2nc(-c3ccccc3)nn12	nt	106	nt	nt
O=C(Cn1c(SCCOc2ccccc2)nc2ccccc21)N1CCOCC1	nt	81*	nt	nt
COC(=O)C12CC3CC(C1)C(=O)C(C3)C2	0.35	102	-12	nt
O=c1oc2c3c(ccc2c2ccccc12)OCN(Cc1cccc(Cl)c1)C3	nt	85*	nt	nt
O=C1N=c2ccccc2=C1c1sc(=S)[nH]c1O	1	95	84*	-51
CS(=O)(=O)N1CCCc2cc(C(=O)CSc3nnc(-c4ccncc4)n3C3CC3)ccc21	-1.2	106	-5	1
CCOC(=O)C1CCCN(C(=O)COc2cccc(Br)c2)C1 (configuration not stated)	0.4	101	1	nt
O=C1CNC(=O)N1Cc1ccc(F)cc1	1.6	99	1	34*
O=C(COC(=O)C1CCC1)Nc1cccc(Cl)c1Cl	-0.4	100	-9	nt
O=C(Cn1c2ccc(F)cc2c2nc3n(c(=O)c21)CCS3)N1CCCC1	2.2	103	44	30*
CC1=CC(C)=NC2Nc3c(C)cc(C)cc3C(=N)C12 (configuration not stated)	0.05	86*	52	-279
SMILES	AID504770	Polio RdRp inh	MbtI inh	MenB inh
Cc1cccc(N2CCCn3c2nc2c3c(=O)n(C)c(=O)n2C)c1	-2.5	102	-11	1
CCCCC1CCC(C(=O)O)CC1 (configuration not stated)	-0.5	101	-7	nt
N#Cc1ccc(COC(=O)CC2CCCC2)cc1	-0.3	107	-6	-1
C=CC1=C(C(=O)O)N2C(=O)[C@@H](NC(=O)/C(=N\O)c3csc(N)n3)[C@H]2SC1 (stereo in doubt)	-5.1*	100	-4	0
CC(C)Cn1cc(NC(=O)N2CCN(c3ccccc3)CC2)c2ccccc2c1=O	-0.45	98	-20	0
CC1=CC(=O)c2ccccc2C1=O	0.65	99	10	-6
Cc1nnc(-c2ccccn2)[nH]c1=O	-0.6	104	0	-2
O=C(Oc1ccc(C=Nc2ccccc2Br)cc1)c1ccccn1	0.65	nt	nt	nt
COc1ccc(CNC(=O)CSC(C)(C)C)cc1OC	-4.6*	100	-10	-13
c1ccc(-c2nc(NC3CCCCC3)s[n+]2-c2ccccc2)cc1	0.6	100	91*	nt
CCOc1ccc(Nc2cccc(F)c2C#N)cc1	-0.8	102	-4	-28
O=C(CSc1nnc(-c2ccco2)c(-c2ccco2)n1)Nc1ccc(C(=O)O)cc1	0.7	nt	nt	nt
O=C(Nc1ccc(F)c(F)c1)c1cnn(-c2ccccc2)n1	-0.4	90*	29	-43
C=CCn1c(=NC(=O)c2ccc(F)cc2)sc2cc(C(=O)OC)ccc21	0.05	nt	nt	nt
NC(=O)C1CCN(C(=O)C2C3CCC(C3)C2C(=O)O)CC1 (configuration not stated)	-0.3	103	-8	-79
N#Cc1c(SCCCOc2ccccc2)sc2c(=O)[nH]c(=O)[nH]c12	-0.85	103	nt	21*
CC(C)c1ccc(-c2nnn(Cc3cc(=O)n4ccsc4n3)n2)cc1	-2.2*	104	-51	-4
COc1ccc(C(=S)N2CCC(C)CC2)cc1	0.6	98	72*	-53
CCOC(=O)c1c(C)n(-c2ccccc2)c2ccc(OC(=O)c3ccccc3NC(=O)CC)cc12	0.6	104	16	-19
O=C(c1ccc2ncsc2c1)N1CCN(c2ccccc2)CC1	0.45	104	14	11
CCOc1ccccc1-c1n[nH]c(=S)n1N	-0.2	83*	90	-7
O=C1NC(=O)N(c2ccccc2)C(=O)/C1=C/c1ccccc1	2.1	98	3	-40
O=C(COc1ccc(C(F)(F)F)cn1)Nc1ccc(C(F)(F)F)cc1	-1.4	100	9	-18
CCn1cc(C(=O)O)c(=O)c2cc(F)c(N3CCN(C(C)=O)CC3)cc21	-3*	109	107	-10
O=C(Cn1c(=O)cnc2ccccc21)NC1CCCc2ccccc21 (configuration not stated)	-0.7	119	17	-19
SMILES	AID504770	Polio RdRp inh	MbtI inh	MenB inh
CC(C)Cn1c(SCc2nnc(-c3cccs3)o2)nc(O)cc1=O	-1.1	83*	17	-165
CCOc1ccc(CCNC(=O)c2cnc3sc(N4CCCCCC4)nn3c2=O)cc1	nt	107	nt	nt
CCOC(=O)N1CCC(NC(=O)CNC(=O)c2ccco2)CC1	-2.7*	nt	-16	nt
O=C(OCC1c2ccccc2-c2ccccc21)ON1C(=O)CCC1=O	-0.95	nt	nt	nt
Cc1ccc(S(=O)(=O)NC(=O)c2ccc(Cl)nc2Cl)cc1	-0.55	62*	-4	nt
S=C1CSc2ccccc2N1	-0.8	92	78*	-13
C#CCN1C(=O)C2C(C(=O)NC)C3C=CC2(O3)C1C(=O)NCc1ccc(OC)cc1 (configuration not stated)	0.7	101	-1	54*
CCn1cc(C(=O)O)c(=O)c2cc(F)c(N3CCN(C(=O)c4ccc(F)cc4)CC3)cc21	-3.7*	102	-94	-19
COc1cc(Cl)c(NS(=O)(=O)c2ccc(-c3cnc(C4CC4)o3)cc2)c(OC)c1	nt	87*	nt	nt
C=C/C=C(\C=C(C)C)N(C(=O)NC1CCCCC1)C1=NCCCS1	-1.3	102	-1	29*
CSC1=NSC2=NC(=O)/C(=C\c3cccs3)C(=N)N12	-0.85	99	100*	-61
CCN1CCN(C2CC(=O)N(CC)C2=O)CC1 (configuration not stated)	-0.55	102	-19	-27
NCCn1ccc2ccccc21	-0.45	99	6	-18
CCOC(=O)c1c(P(=O)(N2CCOCC2)N2CCOCC2)noc1N	0.7	99	0	41*
COc1ccc(CC(=O)n2[nH]c(=O)cc(C)c2=O)cc1OC	-0.75	99	56*	0
Cc1cc(C)nc(SCCSc2nc(C)cc(C)n2)n1	0.25	100	-11	34*
CCOC(=O)c1c(-c2ccc(C)cc2)csc1NC(=O)c1cc(-c2ccc(C)c(F)c2)on1	nt	111	nt	nt
O=C1C=CC(=O)N1CCc1ccccc1	-1.6	102	93*	nt
CC(=O)Nc1cc(-c2ccccc2)[nH]n1	-0.55	nt	nt	nt
Cc1cc2c(cc1C)C(=O)C(N1CCOCC1)=C(c1ccccc1)C2=O	0	102	54*	8
